Screening results from PubChem.
The list is not random: actives were taken first. Their share in the collection is about 10%.
BAZ2B inh – blocks human BAZ2B; Q9UIF8; 360,000 compounds, 4.4% hits; AlphaScreen BAZ2B-H3K14Ac peptide displacement; Potency, µM (highest dose often 114 µM), inactives show top-dose activity change, negative = inhibition, usual class: inhibitors; note: potency is the fitted concentration of half-maximal effect; % is set by controls: 0 for no effect and ±100 for the full control effect; nearly all actives have a fitted effect of over 60% in size
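Protein-peptide AlphaScreen: BAZ2B 50 nM, b-H3K14Ac 50 nM, 1x PBS pH 7.4 + 0.01% Tween-20. Preincubation 30 min RT; cpd 30 min RT (top 110 uM); beads 20 min RT, light-protected.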
CtBP-E1A inh – blocks the CtBP interaction with E1A. AlphaScreen GST-E1A/His-CtBP binding, 1536-well; stronger effect = lower value. activity change, % (test concentration not listed). 340,000 compounds, 0.49% hits. AID 651724; in the data active = activity change below about -65%; inconclusive = mostly about -30% to -63%; note: % is set by controls: 0 for no effect and ±100 for the full control effect
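AlphaScreen with 125 nM GST-E1A and 125 nM His-CtBP (5X stocks) in Tris pH 8.0, 300 mM NaCl, BSA, Tween 20, TCEP. Compounds preincubated 2 h at 37 deg C, then glutathione donor/nickel acceptor beads added for 1 h at 37 deg C in dark.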
HP1b binding inh – HP1-beta chromodomain-methylated histone interaction inhibition; P83916; AlphaScreen HP1-beta / biotin-H3K9me3 peptide binding; Potency, µM (highest dose often 114 µM), without a hit: at the top dose activity change, negative = inhibition, actives largely listed as inhibitors; 390,000 compounds, 0.56% hits; AID 540317; note: potency is the fitted concentration of half-maximal effect; nearly all actives have a fitted effect of over 70% in size
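Compound inhibition of the preformed complex between 50 nM HP1-beta and 50 nM biotinylated H3K9me3 peptide was read by AlphaScreen. Buffer was PBS pH 7.4 with 0.01% Tween-20. Incubations ran 30 min at room temperature, with 10 ug/mL donor/acceptor beads.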
G9a inh – G9a (human) methyltransferase inhibition. Q96KQ7. G9a H3K9 monomethylation, AlphaScreen, 2 h. 350,000 compounds, 8.8% hits. Potency, µM (highest dose often 102 µM), inactives show at the highest dose activity, negative = inhibition, hits mostly inhibitors; note: potency is the fitted concentration of half-maximal effect; % is set by controls: 0 for no effect and ±100 for the full control effect; nearly all actives have a fitted effect of over 75% in size
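AlphaScreen read-out: biotin-H3K9 peptide (500 nM) methylation by 20 nM enzyme with 20 uM SAM, 2 h at room temperature after 15 min compound preincubation; anti-monomethyl H3K9 antibody plus donor/acceptor beads, 10 min dark.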
JMJD2A Tudor – inhibitors of human JMJD2A Tudor domain; O75164; AlphaScreen JMJD2A-Tudor / H3K4me3 peptide binding; Potency, µM (doses to about 114 µM), without a hit: at the top dose activity change, negative = inhibition, usual class: inhibitors; 390,000 compounds, 4.4% hits; AID 504339; note: potency is the fitted concentration of half-maximal effect; % is set by controls: 0 for no effect and ±100 for the full control effect; nearly all actives have a fitted effect of over 50% in size
Target sequence (O75164 whole entry, looked up, the tested form may be a part): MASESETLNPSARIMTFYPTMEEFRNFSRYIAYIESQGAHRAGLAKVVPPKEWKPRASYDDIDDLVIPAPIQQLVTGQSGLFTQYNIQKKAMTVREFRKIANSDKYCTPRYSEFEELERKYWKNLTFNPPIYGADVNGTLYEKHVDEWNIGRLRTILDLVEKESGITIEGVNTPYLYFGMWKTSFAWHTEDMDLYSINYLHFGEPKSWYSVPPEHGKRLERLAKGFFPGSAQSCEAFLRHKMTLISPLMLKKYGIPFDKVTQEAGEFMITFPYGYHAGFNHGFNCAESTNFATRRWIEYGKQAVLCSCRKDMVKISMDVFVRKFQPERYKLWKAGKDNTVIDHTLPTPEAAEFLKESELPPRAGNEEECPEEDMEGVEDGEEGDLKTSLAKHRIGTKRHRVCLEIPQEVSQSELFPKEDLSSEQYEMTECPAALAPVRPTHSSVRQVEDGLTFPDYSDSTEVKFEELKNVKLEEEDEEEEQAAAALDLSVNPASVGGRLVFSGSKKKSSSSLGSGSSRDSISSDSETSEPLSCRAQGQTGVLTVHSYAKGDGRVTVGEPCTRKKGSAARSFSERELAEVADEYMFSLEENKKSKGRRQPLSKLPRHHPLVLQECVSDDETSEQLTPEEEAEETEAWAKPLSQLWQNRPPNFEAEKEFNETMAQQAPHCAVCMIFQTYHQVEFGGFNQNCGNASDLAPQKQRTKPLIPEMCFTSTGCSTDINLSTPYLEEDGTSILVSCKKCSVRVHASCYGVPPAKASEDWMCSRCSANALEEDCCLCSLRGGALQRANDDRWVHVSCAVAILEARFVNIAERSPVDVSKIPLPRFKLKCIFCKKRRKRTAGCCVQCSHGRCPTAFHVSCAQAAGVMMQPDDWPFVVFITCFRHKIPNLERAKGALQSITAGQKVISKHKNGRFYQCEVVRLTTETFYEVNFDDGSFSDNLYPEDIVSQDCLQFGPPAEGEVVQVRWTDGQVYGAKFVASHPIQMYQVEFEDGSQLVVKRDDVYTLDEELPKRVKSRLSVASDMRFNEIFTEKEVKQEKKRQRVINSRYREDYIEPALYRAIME
Six1-Eya2 inh – Six1/Eya2 interaction inhibition. AID 651725. Q15475+O00167. AlphaScreen GST-Six1/His-Eya2 binding, biochemical; stronger effect = lower value. activity change, % (no concentration beside the values). 360,000 compounds, 0.56% hits; in the data active = activity change below about -65%; inconclusive = mostly about -30% to -63%; note: % is set by controls: 0 for no effect and ±100 for the full control effect
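AlphaScreen luminescence read after one hour at 37 °C in darkness. Pin-transferred compounds met GST-Six1 and His-Eya2 protein (5X stock 250 nM/500 nM) plus glutathione donor and Ni-chelate acceptor beads (5X, 50 ug/mL).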
Numbers without * were called inactive; ? = inconclusive; nt = not tested or not shown; [ ] = dose if it differs, or a comment. Unless noted, calls come from the whole dose curve; as a rule, active = well fitted inhibition curve with a large enough effect; inconclusive = small, poorly fitted or top-dose-only effect; inactive = no such curve, though single readings can be large or run the other way.

SMILES	BAZ2B inh	CtBP-E1A inh	HP1b binding inh	G9a inh	JMJD2A Tudor	Six1-Eya2 inh
Cc1ccccc1CCNC(=O)c1ccc(Cn2c(=O)c3cccn3c3cccnc32)cc1	-32%	nt	23%	-26%[59 µM]	-18%	nt
CN1CCN(C(=O)Nc2cccc(Cl)c2)c2cccnc21	12%	nt	64%	30%[59 µM]	-14%	nt
COC(=O)c1[nH]c(C)c(/C(O)=C2\C(=O)C(=O)N(CCN3CCOCC3)C2c2cccnc2)c1C (configuration not stated)	-4%	-9	12%	?	22µM*	-15
Cc1cc(Cl)ccc1NC(=O)CS(=O)(=O)c1cccc2nsnc12	-6%	nt	10%[57 µM]	8%[59 µM]	?	nt
O=C(Cc1cccc(F)c1)Nc1ccc2c(c1)CCC2	3%	-2	3%	16%	-5%	8
Cc1cc(C)c(NC(=O)C(C)Sc2nnc(-c3ccco3)n2-c2ccccc2)c(C)c1 (configuration not stated)	-11%	nt	nt	-9%	nt	nt
CSc1ccc(/C=N/NC(=O)CN2CCN(Cc3ccc(Cl)cc3)CC2)cc1	19%	-14	?	-7%[59 µM]	-21%[57.1 µM]	-14
Cc1ccc(NC(=O)CCC(=O)N2Cc3ccccc3Oc3ncccc32)c(C)c1	-3%[57.1 µM]	nt	14%	-13%[59 µM]	-14%	nt
CC(C)(C)C(=O)Nc1c2c(nn1-c1ccc(F)cc1)CSC2	-12%	nt	14%[57 µM]	63%[59 µM]	-14%	3
Cc1ccc(NC(=O)COC(=O)/C=C/c2cccs2)cc1	-4%	0	38%	4%[59 µM]	15%[57.1 µM]	7
CCOc1ccc(NC(=O)CCn2c(=O)c3cccn3c3cccnc32)cc1	-10%	nt	4%	-2%[59 µM]	-14%	nt
Cc1cc(C)c[n+](-c2[nH]c(=O)sc2/C=N/NC([S-])=Nc2ccccc2)c1	?	-3	?	35µM*	?	-26
COC(=O)C1=C(C(=O)OC)[C@@H]2N(C)c3ccc(OC)cc3[C@@]23C[C@@H](C(=O)OC)N(C(=O)C2CCC2)C3=N1	11µM*	?	?	?	25µM*	?
CN(C)c1ccc(N=Cc2ccco2)cc1	-108%	?	16µM*	10µM*	28µM*	?
COC(=O)c1ccccc1NC(=O)CSc1nc(C)c(Cl)c(C)c1C#N	-3%	nt	31%	9%[59 µM]	?	nt
COc1cc(F)c(S(=O)(=O)N2CCN(S(=O)(=O)c3ccc(NC(C)=O)cc3)CC2)c(F)c1	nt	nt	nt	nt	-19%	nt
CCn1c(-c2ccc(C)cc2)n[nH]c1=S	-24%	1	16%	1.3µM*	7.9µM*	2
COC(=O)C1=C(C)NC(=O)/C1=C\N(C)C	-11%	0	36%	40µM*	-8%	3
COc1ccc(-c2n[nH]c(=S)n2CC(C)C)cc1	0%	-4	7%	1µM*	4µM*	0
O=C(c1cc2nc(-c3ccco3)cc(C(F)(F)F)n2n1)N1CCN(c2ccccn2)CC1	5%	-2	31%	?	-3%	-5
CCn1cc(C(=O)NCCCOC)c(=O)c2cc(S(=O)(=O)N3CCc4ccccc4C3)ccc21	nt	nt	32%	-21%[59 µM]	-19%	nt
CCOc1ccc(C(=O)CSc2nc3cc(C(=O)NC4CCCC4)ccc3c(=O)n2CC2CCCO2)cc1 (configuration not stated)	2%	nt	34%	-1%[59 µM]	4%	nt
COc1cc(OC)cc(-c2n[nH]c(=S)n2-c2ccc3c(c2)OCCO3)c1	-25%	-6	14%	3.5µM*	4.5µM*	-9
CC1(C)Cc2nc3sc(C(=O)O)c(N)c3cc2CS1	nt	nt	nt	50µM*	nt	nt
CCN(CC)c1cccc(OC2=NS(=O)(=O)c3ccccc32)c1	56µM*	0	-21%	16µM*	63µM*	-6
SMILES	BAZ2B inh	CtBP-E1A inh	HP1b binding inh	G9a inh	JMJD2A Tudor	Six1-Eya2 inh
COc1ccc(NC(=O)CSC2=C(C#N)C(c3ccco3)C3=C(CCCC3=O)N2)c(OC)c1 (configuration not stated)	79µM*	-22	-9%	45µM*	-28%	-25
O=C1C2C3C=CC(CC3)C2C(=O)N1/N=C/c1ccccc1O (configuration not stated)	-2%[57.1 µM]	-2	21%	27%	-10%	4
Oc1c(C(c2ccc(Cl)cc2Cl)N2CCOCC2)sc2nc(-c3ccco3)nn12 (configuration not stated)	?	nt	10%	-30%[59 µM]	-19%	nt
CCOC(=O)C(Sc1nn(C)c(=S)s1)C(C)=O (configuration not stated)	-35%	7	43%	18µM*	-11%	-1
COc1ccc(CCNC(=O)c2ccc(-c3ccc([N+](=O)[O-])cc3Cl)o2)cc1	-34%	-1	-12%	35µM*	?	?
Cc1cccc(N2CCn3c2nc2c3c(=O)n(CCCc3ccccc3)c(=O)n2C)c1	?	nt	8%	-41%[59 µM]	-36%	nt
O=S(=O)(Nc1cc(C(F)(F)F)ccc1N1CCOCC1)c1ccc2ccccc2c1	-2%	-1	59%	50µM*	-7%	-9
CSc1ccc(/C=N/N2CCN(C)CC2)cc1	?	-21	-10%	-30%	?	-7
COC(=O)C1CCN(CC(=O)Nc2ccc3c(c2)OCCO3)CC1	nt	-11	11%[57 µM]	nt	-3%	-9
O=C(COc1ccc(Cl)cc1Cl)NCCN1CCCCC1	nt	-8	nt	nt	nt	-3
COc1ccc(CCNC(=O)c2cc(=O)[nH]c3ccc(S(=O)(=O)N4CCCCC4)cc23)cc1OC	1%	nt	18%	-2%[59 µM]	-24%	nt
COc1ccc(S(=O)(=O)N[C@@H](CSCc2ccccc2)C(=O)O)cc1	?	6	18%	50µM*	-17%	5
Cc1ccc(CNC(=O)c2cc(=O)c3cc(C)c(C)cc3o2)cc1	-8%	nt	31%	5%[59 µM]	-17%	nt
COC(=O)c1ccc2c(=O)n(CCCCCC(=O)N3CCN(c4ccccc4)CC3)c(=O)[nH]c2c1	3%	0	-25%	-7%	56µM*	0
Cn1c(-n2cccc2)c(-c2c(-c3ccccc3)[nH]c3c2c(=O)n(C)c(=O)n3C)c(=O)n(C)c1=O	-11%	nt	40%	-29%[59 µM]	-12%	nt
CC(O)C1CCC2C3CCC4CC(O)CCC4(C)C3CCC12C (configuration not stated)	nt	nt	nt	16%[59 µM]	nt	nt
COC(CNC(=O)c1ccc(Cn2c(=S)[nH]c3cc4c(cc3c2=O)OCO4)cc1)OC	?	0	26%	?	22µM*	-2
CCc1cc(C=NC2CCCCC2)c(O)s1	-31%	-9	-10%	13µM*	-35%[57.1 µM]	-22
